This is part of a sample that, as a whole, favours compounds with a hit. Of some 83,000 tested, about 20% had one in any assay.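 Plates (96-well) were seeded with cells, treated with compound at one concentration, and incubated for 48 hours before percent growth was determined.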 Activity calls are given as the source filed them. How the source made its calls: active means growth percent below 10; inactive means the rest.
Legend:
Experiment in all cases: NCI-60 one-dose screen, 48 h (100 = growth as untreated, 0 = no growth, -100 = all killed)
Conditions in all cases: 10 µM unless noted
[1] = test system: NCI-H23 lung
[2] = test system: NCI-H226 lung
[3] = test system: NCI-H322M lung
[4] = test system: HOP-62 NSCLC
[5] = test system: NCI-H460 lung
[6] = test system: HOP-92 NSCLC
[7] = test system: NCI-H522 lung
[8] = test system: A549/ATCC NSCLC
[9] = test system: 786-0 renal
[10] = test system: COLO 205 colon
[11] = test system: DU-145 prostate
[12] = test system: K-562 leukemia
[13] = test system: MDA-MB-231 breast
[14] = test system: RXF 393 renal
[15] = test system: SF-268 CNS
[16] = test system: SF-295 CNS
[17] = test system: SF-539 CNS
[18] = test system: UACC-257 melanoma
[19] = test system: M14 melanoma
[20] = test system: MALME-3M melanoma

Measured: growth

COCCNC1=C(Cl)C(=O)c2ccccc2C1=O
inactive: [1] 64.8% | [2] 95.9% | [3] 113% | [4] 117% | [5] 95.4% | [6] 137% | [7] 96.1% | [8] 88.8% | [9] 114% | [10] 110% | [11] 53.9% | [12] 99.8% | [13] 99.6% | [14] 105% | [15] 95.6% | [16] 75.1% | [17] 136% | [18] 100% | [19] 96.9%

Oc1cccc2oc(=S)[nH]c12
inactive: [1] 104% | [2] 106% | [3] 128% | [4] 104% | [5] 116% | [6] 102% | [7] 101% | [8] 107% | [9] 106% | [10] 117% | [11] 118% | [12] 118% | [13] 99.1% | [14] 112% | [15] 111% | [16] 118% | [17] 88.8% | [18] 114% | [19] 111%

COc1ccc2nc(-c3cc(-c4cc(OC)c(OC)c(OC)c4)n[nH]3)[nH]c2c1
active: [1] 7.44% | [2] -48.9% | [4] -1.25% | [7] -15.1% | [8] 6.33% | [10] -20% | [12] -10.7% | [20] -40.4% | [18] -13.4% | [19] 9.11%
inactive: [3] 31.1% | [5] 25.2% | [6] 22% | [9] 59.5% | [11] 11.8% | [13] 36.2% | [14] 45.8% | [15] 10.7% | [17] 34.4%

Nc1c(Cl)cc(N=Nc2ccccc2)cc1Cl
inactive: [1] 88% | [2] 55.2% | [3] 86.7% | [4] 91.4% | [5] 65.1% | [6] 57.7% | [7] 96.8% | [8] 88.2% | [9] 101% | [10] 97.5% | [11] 101% | [12] 92.5% | [13] 84.2% | [14] 108% | [15] 102% | [16] 89.7% | [17] 103% | [18] 100% | [19] 105%

CC(C)(C)CC(C)(C)c1ccc(OCCOCC[N+](C)(C)CC(=O)[O-])cc1
inactive: [1] 108% | [2] 105% | [3] 111% | [4] 106% | [5] 110% | [6] 105% | [7] 103% | [8] 101% | [9] 106% | [10] 105% | [11] 114% | [12] 105% | [20] 102% | [13] 112% | [14] 134% | [15] 109% | [17] 104% | [18] 100% | [19] 104%

N=c1ccc2nc3c(cc(N)c4ccccc43)oc-2c1
inactive: [6] 21.7%
active: [1] -80.4% | [2] -61.3% | [3] -34.2% | [4] -97.7% | [5] -77.3% | [7] -70.1% | [8] -44% | [9] -90.7% | [10] -100% | [11] -100% | [12] -67.3% | [20] -91.5% | [13] -52.8% | [15] -59.2% | [16] -69.8% | [17] -98.9% | [18] -91.5% | [19] -100%

CCCC(=O)N1CCCCC1CC (stereo unspecified)
inactive: [1] 111% | [2] 101% | [3] 127% | [4] 107% | [5] 97% | [6] 74.5% | [7] 99.9% | [8] 99.6% | [9] 104% | [10] 116% | [11] 106% | [12] 87.5% | [20] 118% | [13] 115% | [14] 115% | [17] 87.5% | [18] 90.6% | [19] 114%

CC(=O)Oc1ccccc1C(=O)/C=C/c1cccc([N+](=O)[O-])c1
inactive: [1] 87.9% | [2] 94.2% | [3] 99.2% | [4] 99.2% | [5] 82.5% | [6] 69.8% | [7] 55.9% | [8] 95.6% | [9] 81.6% | [10] 86.7% | [11] 75% | [12] 28.1% | [13] 85.2% | [14] 60.4% | [15] 62.6% | [16] 68.7% | [17] 80.8% | [18] 103% | [19] 96.4%

— PubChem BioAssay (NCI)
